# This is a sample that favours compounds with a hit; in the whole collection about 7.6% have one here.
# HCV NS3h FP = hepatitis C NS3 helicase inhibition, primary screen | NS3h Cy5-dT15 DNA binding, fluorescence polarization | inhibition, % at 100 µM | 16,000 compounds, 1.6% hits | AID 687043;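 active means inhibition above the average over every tested compound plus 3 SD, cut at about 40% in these data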
# Cy5 interf NS3h = counter-screen for HCV NS3 helicase inhibitors: fluorescence interference | Cy5-dT15 DNA with NS3h; actives lie on both sides; signal over control mean, under 1 quenches | fluorescence interference ratio at 100 µM | 16,000 compounds, 6% hits | AID 720488;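 active means compound fluorescence over control fluorescence at most 0.8, a quencher, or at least a set upper limit, an enhancer; inactive means ratio between 0.8 and the set upper limit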
# Starred values were filed as active, the others as inactive.
SMILES,HCV NS3h FP,Cy5 interf NS3h
COc1ccc(C(NC(=O)Cc2ccccc2)c2ccc3cccnc3c2O)cc1 (stereo unspecified),4,1
COc1ccc(C2=C/C(=C/c3ccc([N+](=O)[O-])cc3)C(=O)O2)c(OC)c1,9,0.67*
CCOc1nc(OCC)c(C=O)c(OCC)n1,10,0.94
CCOc1ccc(C(=O)Nc2ccc(N3CCOCC3)c(Cl)c2)cc1Cl,10,0.98
COc1ccc(O)c(/C=N\n2cnnc2)c1,-1,0.98
O=C(Nc1ccc(-c2cn3ccccc3n2)cc1)c1cccc(Br)c1,-33,0.94
CCC(C(=O)Nc1nc2ccccc2s1)c1ccccc1 (stereo unspecified),-6,1.1
CCOC(=O)C1=C(C)N=c2s/c(=C\c3ccc(N(CC)CC)o3)c(=O)n2C1c1ccc(OC)c(OC)c1 (stereo unspecified),12,0.99
CN1CCN(C(=O)/C(=C/c2ccc3c(c2)OCO3)NC(=O)c2cccs2)CC1,4,1.1
COc1ccc(C2CC(C(F)(F)F)n3nc(C(=O)N4CCN(C)CC4)c(Cl)c3N2)cc1 (stereo unspecified),7,1.1
COc1ccc(N(CC(=O)N2CCCC2)S(=O)(=O)c2ccc(C)cc2)c(OC)c1,5,1
c1ccc(Nc2ccc3nc4ccccc4nc3c2)cc1,15,0.55*
C(=N/n1cnnc1)/c1cc2ccccc2[nH]1,23,0.74*
O=C(CC(Nc1cccc(Cl)c1)c1ccc(F)cc1)c1ccccc1 (stereo unspecified),6,1
N/C(=N/OC(=O)COc1ccc2ccccc2c1)c1ccc(Cl)cc1,6,1.1
COc1cccc(/C=C2/C(=O)NN(c3ccc(C)cc3)C2=O)c1O,5,0.9
O=C(Nc1ccc(Br)cn1)c1cc2n(n1)C(C(F)(F)F)CC(c1ccccc1)N2 (stereo unspecified),24,0.7*
COC(=O)c1ccc(-n2c(C)cc(C=C3C(=O)N(C)C(=O)N(C)C3=O)c2C)cc1,16,0.8*
O=C1C(=O)N(Cc2ccc(F)cc2)c2ccc(Br)cc21,3,0.93
O=C(NC1CCS(=O)(=O)C1)/C(=C\c1ccc(Br)cc1)NC(=O)c1ccccc1 (stereo unspecified),8,1.3*
O=C(COc1cccc2ccccc12)NCC1CCCO1 (stereo unspecified),10,0.77*
COCCN1C(=O)c2cccc3cccc(c23)C1=O,8,0.98
CC(Oc1ccc(Br)cc1)C(=O)N/N=C\c1ccccc1O (stereo unspecified),4,1
O=C(Nc1ccc(OCc2ccccc2)cc1)C(c1ccccc1)c1ccccc1,8,0.98
O=C1C=C(Nc2ccccc2)C(=O)N1c1ccccc1Cl,11,1
SMILES,HCV NS3h FP,Cy5 interf NS3h
CC(=O)Nc1ccccc1NC(=O)c1ccc(F)cc1,8,0.93
CC(=O)CC(=O)Nc1ccc(Cl)c(Cl)c1,3,1
O=C(CSc1nc2ccccc2s1)Nc1nc2ccccc2s1,8,0.97
COc1cc(Br)c(/C=c2/sc3nc4ccccc4n3c2=O)cc1OC,-24,0.9
O=c1oc(-c2ccccc2Cl)nc2ccc(-c3ccc4nc(-c5ccccc5Cl)oc(=O)c4c3)cc12,1,0.69*
Cc1cc(C)c(NS(=O)(=O)c2cc([N+](=O)[O-])ccc2Cl)c(C)c1,3,0.96
CC(Sc1nnc(-c2cccnc2)o1)C(=O)c1ccccc1 (stereo unspecified),2,1
O=C(NC1CCCCC1)C12CC3CCC(CC(C3)C1)C2,7,1.2*
COc1ccc(OC)c(/C=N\n2cnnc2)c1,4,1
O=c1[nH]c(/C=C\c2ccccc2Cl)c([N+](=O)[O-])c(=O)[nH]1,-9,0.9
CCC1=NN(C(=O)c2ccncc2)C(O)(c2ccc(Br)cc2)C1 (stereo unspecified),-4,0.99
O=C(Nc1ccc(-c2cnc(-c3ccc(NC(=O)c4ccccc4Cl)cc3)nc2)cc1)c1ccccc1Cl,16,0.72*
COC(=O)C1=C(C)N(c2ccc(C)cc2)/C(=C\c2ccc(OCC(=O)Nc3ccccc3Cl)cc2)C1=O,4,1
Cc1ccc(N2C(=O)CC(N3CCC(C)CC3)C2=O)cc1 (stereo unspecified),10,1.2*
O=C1NC(=S)N(c2ccccc2)C(=O)/C1=C/c1ccc(O)c(Cl)c1,10,1.2*
COC(=O)C1=C(N)Oc2n[nH]c(C)c2C1c1ccc(Br)cc1 (stereo unspecified),9,0.99
CCOc1ccc(C(=O)Nc2cc(-c3nc4ccccc4o3)ccc2C)cc1[N+](=O)[O-],2,0.94
COc1cc(/C=c2/sc3nc4ccccc4n3c2=O)cc(I)c1OCc1ccccc1,5,1
CC(C)c1ccc(C(=O)Nc2cc(Cl)cc(Cl)c2)cc1,7,0.94
O=C(COc1ccc(Br)cc1)Nc1cccc([N+](=O)[O-])c1,-6,0.95
Nc1ccc(C(=O)NCCNCCNC(=O)c2ccc(N)cc2)cc1,15,0.8*
O=C(CCN1C(=O)c2ccccc2C1=O)NCc1ccccn1,7,0.97
Cc1cc(/C=C2\C(=O)NC(=O)N(c3ccc(Br)cc3)C2=O)c(C)n1-c1cccnc1,7,0.99
O=C(Oc1ccc([N+](=O)[O-])cc1)c1ccc(-c2ccccc2)cc1,6,0.97
O=C(Nc1cc(C(F)(F)F)ccc1Cl)C(c1ccccc1)c1ccccc1,25,0.77*
SMILES,HCV NS3h FP,Cy5 interf NS3h
CC(C(=O)O)N1C(=O)/C(=C/c2ccccc2)SC1=S (stereo unspecified),2,1.2*
CN1CCN(C(=O)CCN2C(=O)/C(=C/c3cccs3)SC2=S)CC1,0,0.58*
CCc1ccc(NC(=O)c2ccc(-c3ccccc3)cc2)cc1,-7,0.99
COc1ccc(-c2nc(-c3ccc(O)cc3)[nH]c2-c2ccc(OC)cc2)cc1,7,0.73*
CCOc1ccc(/C=N\N=C2\C(=O)Nc3ccccc32)cc1,-10,0.96
Cc1ccc(C(=O)NCCC(C)C)cc1[N+](=O)[O-],1,0.95
COc1cccc(C=C2C(=O)c3ccccc3C2=O)c1,24,1
O=C1NC(=S)N(c2ccccc2)C(=O)/C1=C/c1ccc(-c2ccc(C(=O)O)cc2)o1,25,1
Nc1nnc(SCC(=O)Nc2ccccc2[N+](=O)[O-])s1,3,0.95
Cc1cccc(C(=O)Nc2ccc(C(=O)/C=C/c3ccncc3)cc2)c1,-5,0.74*
Cc1cc(=O)n2ccc(CN(C)C)c(O)c2n1,5,0.62*
COc1cccc(NC(=O)/C(=C/c2ccccc2)c2ccccc2)c1,14,1
CC1CC(Nc2ccccc2)c2ccccc2N1C(=O)COc1ccc(Cl)cc1 (stereo unspecified),9,1
COc1ccc(-c2cc(C(F)(F)F)n3nc(C(=O)NCCCn4ccnc4)c(Cl)c3n2)cc1,2,0.68*
CCOc1cccc(C(=O)Nc2nc3ccc(C)cc3s2)c1,0,0.69*
COc1ccc(C(=O)CSc2nnc(Sc3nc4ccccc4[nH]3)o2)cc1,10,0.54*
O=C(NC(=S)Nc1ccc2oc(-c3ccc(Cl)cc3)nc2c1)c1ccccc1,17,0.99
COc1cc(NC(=O)c2ccc(Cl)cc2Cl)ccc1NC(=O)c1cc2ccccc2o1,6,1.1
O=C(Oc1cccc2ccccc12)c1ccc(Cl)cc1Cl,6,0.64*
N#C/C(=C/c1ccc(-c2ccc(C(=O)O)c(Cl)c2)o1)C(=O)Nc1ccccc1,16,0.98
O=C(/C=C/c1ccco1)Nc1ccc(NC(=O)c2ccc(Cl)cc2Cl)cc1,8,1
Cc1ccccc1/C=C1\SC(=S)N(C(C(=O)O)C(C)C)C1=O (stereo unspecified),8,1
O=[N+]([O-])c1ccc(Cl)cc1NCCOc1ccc(F)cc1,21,0.69*

# High-throughput results as filed in PubChem BioAssay.
